Assay results from PubChem BioAssay (EPA / NIEHS).
Results filed as inconclusive are left out. Active and inactive are the calls of the source. Rule for the calls: active = hit-call score of the fitted dose curve at least 0.9, where 1 is the maximum; inconclusive = response in the unintended direction; inactive = score below 0.9.

biological target: chicken Estrogen Receptor (ERa), ESR1 (gene 396099) (UniProt P06212); test: ATG_chERa_XSP2: Attagene TRANS-FACTORIAL Multi-Species (XSP2) HepG2 Assay for chicken Estrogen Receptor (ERa) (AID 2283817);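 note: actives raise reporter signal above DMSO so AC50 reflects ER activation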
Experimental: ATG_XSP2_multi-species_TRANS is a cell-based, multiplexed assay created by modifying the existing Attagene TRANS-FACTORIAL system to include a panel of nuclear receptors from some or all the following species: human (Homo sapiens), mouse (Mus musculus), frog (Xenopus laevis), zebrafish (Danio rerio), chicken (Gallus gallus), and turtle (Chrysemys picta). The ECOTOX-FACTORIAL format uses HepG2, a human liver cell line, with measurements taken at 24 hours after chemical dosing in a 24-well plate. Xsp2 included 3 nM 6-alpha-fluorotestosterone and 1.5 nM norgestrel to stimulate the androgen receptor.ATG_chERa_XSP2 is one of 29 assay components measured or calculated from the ATG_XSP2_multi-species_TRANS assay. It is designed to make measurements of mRNA induction, a form of inducible reporter, as detected with fluorescence intensity signals by Reverse transcription polymerase chain reaction (RT-PCR) and Capillary electrophoresis technology.The assay endpoint ATG_chERa_XSP2 was analyzed in the positive analysis fitting direction relative to DMSO as the negative control and baseline of activity. Using a type of inducible reporter, measures of mRNA for gain-of-signal activity can be used to understand the reporter gene at the transcription factor-level as they relate to the gene ER. Furthermore, this assay endpoint can be referred to as a primary readout, because this assay has produced multiple assay endpoints where this one serves a reporter gene function. To generalize the intended target to other relatable targets, this assay endpoint is annotated to the nuclear receptor intended target family, where the subfamily is steroidal.
Human liver HepG2 cells are transiently transfected with multiple reporter transcription units (MRTUs) in 6-well plates using FuGene 6 reagent (Roche; 3 ml FuGene/1 mg DNA). The MRTU constructs are regulated by a cis-regulating element (promoter). […] A major difference between the CIS and TRANS system is that in CIS activities of endogenous TFs are measured, whereas the TRANS assay evaluates changes in activities of exogenous, chimeric NR-Gal4 proteins. […] At the end of 24 hour incubation, total RNA was isolated using TriZol reagent (Invitrogen). The isolated RNA is then reverse-transcribed using oligo(dT) primer and Mo-MLV reverse transcriptase (Invitrogen) with DNAse I (Ambion) treatment for 30 min. The one-tenth of the produced cDNA was amplified by PCR using Taq DNA polymerase (Invitrogen) and two reporter sequence-specific primers. The PCR products were fluorescently labeled by primer extension with 6-arboxyfluorescein (6-FAM) 5'-labeled reporter sequence-specific primer (2 min at 95 C, 20 s at 68 C and 10 min at 72 C) and these products were digested with 5U of HpaI (New England Biolabs) for 2h at 37 C. The fragments were purified using Qiaquick PCR columns (Qiagen), analyzed on an ABI 3130xL genetic analyzer (Applied Biosystems) with peak positions identified by using a set of X-rhodamine (ROX)-labeled MapMarker1000 molecular weight standards (BioVentures). The raw capillary electrophoresis data was processed using Attagraph software (Attagene).

Chain of chicken Estrogen Receptor (ERa), ESR1 (gene 396099) (P06212 whole entry, looked up): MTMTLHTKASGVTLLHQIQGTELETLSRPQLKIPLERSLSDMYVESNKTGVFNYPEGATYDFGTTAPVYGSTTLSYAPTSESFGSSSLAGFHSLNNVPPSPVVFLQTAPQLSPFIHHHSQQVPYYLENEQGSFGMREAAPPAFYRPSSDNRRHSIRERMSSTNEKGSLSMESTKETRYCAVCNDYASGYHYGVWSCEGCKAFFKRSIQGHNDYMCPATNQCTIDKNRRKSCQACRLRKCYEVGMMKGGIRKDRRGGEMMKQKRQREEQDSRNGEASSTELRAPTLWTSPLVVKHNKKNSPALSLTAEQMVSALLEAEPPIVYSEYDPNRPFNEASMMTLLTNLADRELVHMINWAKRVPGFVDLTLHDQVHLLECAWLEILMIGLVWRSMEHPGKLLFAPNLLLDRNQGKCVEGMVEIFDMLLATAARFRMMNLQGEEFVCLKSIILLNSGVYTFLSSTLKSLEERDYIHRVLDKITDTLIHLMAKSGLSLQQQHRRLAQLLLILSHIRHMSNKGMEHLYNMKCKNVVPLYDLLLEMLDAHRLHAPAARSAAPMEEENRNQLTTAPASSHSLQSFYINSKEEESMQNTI

SMILES	outcome	AC50
COC(=O)N(OC)c1ccccc1COc1ccn(-c2ccc(Cl)cc2)n1	inactive	
COc1ccc(C(c2ccc(OC)cc2)C(Cl)(Cl)Cl)cc1		7.74 µM (active)
C=CC1(C)OC(=O)N(c2cc(Cl)cc(Cl)c2)C1=O (stereo not drawn)	inactive	
CON(C)C(=O)Nc1ccc(Cl)c(Cl)c1	inactive	
C#CCOS(=O)OC1CCCCC1Oc1ccc(C(C)(C)C)cc1 (stereo not drawn)	inactive	
CC(C)(C)c1ccc(CSc2cnn(C(C)(C)C)c(=O)c2Cl)cc1	inactive	
CCCN(CCC)c1c([N+](=O)[O-])cc(S(N)(=O)=O)cc1[N+](=O)[O-]	inactive	
COP(=S)(OC)Oc1nc(Cl)c(Cl)cc1Cl		35.3 µM (active)
OC(c1ccc(Cl)cc1)(c1cncnc1)c1ccccc1Cl (stereo not drawn)		1.8 µM (active)
CCOP(=S)(OCC)SCn1c(=O)oc2cc(Cl)ccc21	inactive	
CCCCOC(=O)c1ccccc1C(=O)OCCCC		23 µM (active)
CC(C)Oc1cc(-n2nc(C(C)(C)C)oc2=O)c(Cl)cc1Cl		100 µM (active)
CCCC1COC(Cn2cncn2)(c2ccc(Cl)cc2Cl)O1 (stereo not drawn)		3.88 µM (active)
